# High-throughput results from PubChem BioAssay.
# MbtI inh – MbtI salicylate synthase inhibitors, primary screen, biochemical, fluorescence intensity | P9WFX0 | purified MbtI enzyme, fluorescence intensity read-out | inhibition, % (concentration not given with the values) | 100,000 tested, 0.89% active; in the data active = inhibition mostly above about 56%, no sharp cut-off; inactive = mostly below about 77%
# Target sequence (P9WFX0 whole entry, looked up): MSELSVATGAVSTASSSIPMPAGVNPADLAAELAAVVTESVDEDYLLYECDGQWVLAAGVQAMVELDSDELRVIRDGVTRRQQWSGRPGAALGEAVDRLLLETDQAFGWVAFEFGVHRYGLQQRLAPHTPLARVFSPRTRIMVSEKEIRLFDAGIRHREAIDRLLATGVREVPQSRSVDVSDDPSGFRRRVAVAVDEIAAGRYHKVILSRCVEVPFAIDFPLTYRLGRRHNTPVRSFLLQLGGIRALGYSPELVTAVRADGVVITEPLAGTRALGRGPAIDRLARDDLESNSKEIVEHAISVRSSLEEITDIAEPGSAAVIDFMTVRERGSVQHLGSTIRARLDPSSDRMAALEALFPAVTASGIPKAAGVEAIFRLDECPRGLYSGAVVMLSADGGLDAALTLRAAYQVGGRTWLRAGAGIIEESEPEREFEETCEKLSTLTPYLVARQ
# MenB inh – M. tuberculosis MenB inhibitors, primary screen, biochemical, absorbance; 1,4-dihydroxy-2-naphthoyl-CoA synthase (Mycobacterium tuberculosis (strain ATCC 25618 / …; MenB enzyme assay, absorbance read-out; inhibition, % (test concentration not listed); 100,000 tested, 0.43% active; AID 540299, 2011; in the data active = inhibition above about 21%, passing the limit was not always enough
# PV pol inh – poliovirus RdRp elongation inhibitors, primary screen, biochemical, fluorescence polarization, total intensity. 150,000 tested, 0.66% active. poliovirus polymerase elongation; active compounds read low. % elongation, % (compound at 16.7 µg/mL). Genome polyprotein (Poliovirus type 1 (strain Mahoney)), P03300; in the data active = % elongation below about 90%
# Active calls of the source: *; i = inactive; . = no result shown; ! = not active in a repeat. The list is not random: actives were taken first. Their share in the collection is about 1.4%.
SMILES,MbtI inh,MenB inh,PV pol inh
CCCN(CCC)C1=CC(=O)C(C)=C(C)C1=O,-26.3,-33.7,86.0*
Cc1ccc(C)n1Cc1cccs1,3.1,-6.6,99.0
S=c1[nH]nc(NCCCN2CCOCC2)s1,97.1*,-19.5,96.0
CSc1nc(C)cc(C)c1C(N)=O,0.6,-31.5,99.0
Cc1cc(CN2CCN(Cc3ccccc3)CC2)cs1,-3.9,-10.1,102.0
N#CCn1cc(/C=C2\C(=O)NC(=O)N(c3cccc(F)c3)C2=O)c2ccccc21,74.2*,-23.7,101.0
CCCC(=O)n1c(=O)oc2cc(Br)ccc21,.,-3.5,99.0
CCc1oc(C(=O)O)cc1CN(CC)CC,-17.7,.,.
Cc1cc(C)cc(OC(=O)c2cccnc2)c1,6.8,-0.4,99.0
CCN(CC)CCN1C(=O)C(O)=C(C(=O)c2sc(C)nc2C)C1c1ccccn1 (stereo not given),13.3,-17.6,100.0
CC(C)(C)N(N)C(=S)NCc1ccc(F)cc1,90.0*,-23.2,86.0*
C=CCn1c(=S)[nH]c2ccccc2c1=O,18.9,31.1*!,104.0
CCN(CCO)C1CC(=O)N(c2ccccc2C)C1=O (stereo not given),99.7*,4.9,99.0
CCOC(=O)c1sc(=N)n(CC(=O)c2ccc(F)cc2)c1C,10.4,-7.5,1.0*
CSc1ccccc1NC(=O)C1COc2ccccc2O1 (stereo not given),-12.7,-27.4,100.0
COc1ccccc1OCC(=O)Nc1sc2c(c1C#N)CCCC2,.,-29.3,106.0
Cc1ccc(-n2nnnc2SCCN2C(=O)c3ccccc3C2=O)c(C)c1,11.9,-17.2,103.0
COc1ccc(C2CC(=O)N3CN(C4CCCCC4)CSC3=C2C#N)c(OC)c1 (stereo not given),.,.,54.0*
C=CCN1C(=O)/C(=C\c2ccc(OC)cc2)C(=O)NC1=S,94.7*,-159.7,99.0
COCCn1c(=S)[nH]c2sc(C)c(C)c2c1=O,100.5*,-48.0,80.0*
CCc1ccc(CN2CCc3nc(N4CCN(CC)CC4)ncc3C2)cc1,.,.,100.0
CCn1cc(CC(C)N)c2ccccc21 (stereo not given),87.8,7.2,102.0
COc1ccc(-c2cc(-c3ccccc3)c(C#N)c(SCCS(=O)Cc3ccccc3)n2)cc1 (stereo not given),46.4,-23.7,98.0
O=C1CC(N2CCN(c3ccccn3)CC2)C(=O)N1c1ccc2c(c1)OCO2 (stereo not given),-3.8,-6.1,104.0
COc1ccc(C)cc1-n1nnnc1SC(C)C(=O)NCc1ccco1 (stereo not given),2.5,15.6,101.0
SMILES,MbtI inh,MenB inh,PV pol inh
OCC(CO)(CO)NC(=S)Nc1cc(Cl)cc(Cl)c1,25.9,-8.3,105.0
CCN(C(=O)Cn1cnc2ccccc21)c1ccccc1,-16.2,-28.1,104.0
c1ccc2c(c1)COC(CN1CCCC1)OC2,-8.0,-12.6,106.0
CC1CCN(C(=O)Cn2c(=O)n(Cc3ccc(F)cc3)c(=O)c3ccccc32)CC1,3.6,-32.5,105.0
CC(C)(C)OC(=O)N1CCN(C2CC(=O)N(c3ccccc3)C2=O)CC1 (stereo not given),5.0,-3.3,103.0
CN1C(=O)/C(=C\c2ccc(C(=O)N3CCC4(CC3)OCCO4)cc2)SC1=S,-3.9,-7.1,.
Cc1cccc(NC2=NCC(=O)N2Cc2ccccc2)c1,-9.3,-15.6,87.0*
CCCN(C(=O)C1c2ccccc2C(=O)N(CC(C)C)C1c1cccs1)c1ccccc1C (stereo not given),-0.9,-19.4,100.0
COc1ccc(C2=NN(CC(=O)NC3CCCCC3C)C(=O)CC2)cc1 (stereo not given),2.1,-5.8,101.0
COc1ccc2c(c1)cc1n2CCN2CCN=C12,-1.7,-3.3,100.0
COC(=O)C1C(=O)NC(SCC(=O)NCc2ccccc2)=C(C#N)C1c1ccccc1F (stereo not given),11.9,-34.1,104.0
CN1CCC(N(C)C(=O)c2cn(-c3ccccc3)nc2-c2cccs2)CC1,-6.5,.,101.0
CC(Sc1cccc2cccc(C(=O)O)c12)C(=O)O (stereo not given),4.8,-10.5,105.0
[N-]=[N+]=c1c(=O)ccc2c(=O)c3ccccc3c(=O)c1=2,-3.4,-45.4,82.0*
O=C(OCC(=O)N1CCCC1=O)c1ccc(S(=O)(=O)NCc2ccco2)cc1,-3.5,-13.8,105.0
COc1cccc(/C([O-])=N\c2c[n+](-c3ccc(C)cc3)no2)c1,-38.4,.,100.0
CSC1=C(C#N)C(c2ccccc2)CC(=O)N1 (stereo not given),-1.5,.,103.0
Cc1c(C(N)=O)nnn1-c1ccc(Cl)cc1,-27.0,11.5,103.0
Nc1ccc(Cn2cccn2)cc1,4.2,18.0,100.0
COC(=O)c1ccc(CSc2nc(C)nc3sc4c(c23)CCCC4)o1,7.5,12.6,.
CC(C)Cn1c(=S)[nH]c2cc(Cl)ccc21,84.7*,-27.1,78.0*
COC(=O)c1ccc(C(=O)OC)c(S(=O)(=O)N(C)Cc2ccco2)c1,-12.2,-18.0,104.0
CN(C)c1ccc(NC(=O)CSc2nc(N)cc(=O)[nH]2)cc1,7.3,28.0*,99.0
O=C(/C=C/c1ccco1)Nc1ccc(-c2cc3ccccc3oc2=O)cc1,-8.9,-36.6,104.0
CC(C)CN(CC(C)C)Cn1nc(C2COc3ccccc3O2)oc1=S (stereo not given),-3.5,0.8,104.0
SMILES,MbtI inh,MenB inh,PV pol inh
O=C(NN1CC(=O)N(c2ccccc2-c2ccccc2)C1=O)c1ccncc1,1.8,5.2,100.0
COc1ccc(-c2n[nH]c(=S)[nH]c2=O)cc1,76.9*,-34.6,94.0
Cc1ccccc1NC(=O)C(C)Sc1nc2ncccc2o1 (stereo not given),10.1,9.6,101.0
CC(C)Nc1nc(NC(N)=O)nc(NC(C)C)n1,2.8,62.0*,102.0
CC(C)(C)Sc1ccc(SC#N)s1,80.6*,-32.4,95.0
CCOC(=O)C1CCCN(C(=O)CSc2ccc(NC(C)=O)cc2)C1 (stereo not given),66.6*,0.0,100.0
O=C(CCNC(=O)c1ccco1)NC12CC3CC(CC(C3)C1)C2,2.1,-24.1,104.0
COc1ccc(C)cc1NS(=O)(=O)c1ccc(-c2cnc(C3CC3)o2)cc1,.,.,105.0
CC(=O)O/N=C(\C)c1[nH]c(C)c(/C(C)=N/OC(C)=O)c1C,11.6,-30.6,98.0
CC(C)=CC[C@@H](O)C1=CC(=O)c2c(O)ccc(O)c2C1=O,-22.5,.,46.0*
Cc1cc(C(=O)COC(=O)c2ccc3c(c2)NC(=O)CS3)c(C)n1Cc1cccs1,17.7,-22.4,104.0
CCN1CCOC(CC(=O)Nc2ccccc2C)C1=O (stereo not given),75.4*,-6.1,105.0
CCOC(=S)Nc1cccc(C(F)(F)F)c1,10.1,-22.3,98.0
O=C(O)CC1(O)c2ccccc2C(=O)N1Cc1ccccc1 (stereo not given),.,-37.2,90.0*
COC(=O)c1ccsc1NC(=O)c1cccc(C)c1,31.4,-17.5,102.0
CCc1ccc(C2NC(=O)NC3=C2C(=O)CC(C)(C)C3)cc1 (stereo not given),-3.2,-14.4,101.0
COC(=O)C1(c2ccccc2)NC(c2ccccc2C)C2C(=O)N(C)C(=O)C21 (stereo not given),-8.2,-54.1,102.0
CC1CCC(N2CCN(Cc3cccc(F)c3)CC2)CC1 (stereo not given),7.6,-4.5,102.0
